According to PubChem BioAssay (NCATS):
Records with an inconclusive call do not appear. Active and inactive are the calls of the source. Unless noted, the call rests on the fitted dose curve; in most records, active means well fitted curve in the direction sought with a large enough effect; inconclusive means small, poorly fitted or top-dose-only effect, or another doubt; inactive means no such curve, though single readings can be large; an effect the other way counts as inactive or inconclusive.

Tests used:
[1] = qHTS for Inhibitors of Plasmodium falciparum (DD2) proliferation (AID 504314);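 further: parasite DNA measured by SYBR Green fluorescence after red cell lysis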
Summary of the method: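 SYBR Green growth assay: 72 h compound exposure of infected red cells (2.5% hematocrit, 0.3% parasitemia), then lysis and overnight dye staining, fluorescence 485/535 nm. Values scaled between DMSO and 0.29 uM artemisinin controls.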

[2] = qHTS for Inhibitors of Plasmodium falciparum (GB4) proliferation (AID 504315); further: nearly all actives have a fitted effect of over 50% in size
Summary of the method: (§1)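 Parasite growth measured as SYBR Green DNA fluorescence (ex 485, em 535 nm) after overnight lysis following 72 h culture at 37 °C, 0.3% parasitemia, 2.5% hematocrit. Values normalized against DMSO and 0.29 uM artemisinin controls, with plate-stack correction.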

[3] = qHTS for Inhibitors of Plasmodium falciparum (7G8) proliferation (AID 504316); further: series mostly up to about 6.7 µM; nearly all actives have a fitted effect of over 65% in size
Summary of the method: as §1

[4] = qHTS for Inhibitors of Plasmodium falciparum (HB3) proliferation (AID 504318); further: nearly all actives have a fitted effect of over 60% in size
Summary of the method: as §1

[5] = qHTS for Inhibitors of Plasmodium falciparum (CP250) proliferation (AID 504320)
Summary of the method: as §1

[6] = biological target: Atrial natriuretic peptide receptor 1 (Homo sapiens) (UniProt P16066); test: Natriuretic polypeptide receptor (hNpr1) antagonism - Pilot CMLD screen (AID 1347052; calls by dose curve;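 further: HEK293 cells with hNpr1 stimulated by hNppA peptide at 0.1 nM; cGMP level read as GloSensor luciferase luminescence after agonist stimulation; series mostly up to about 9.2 µM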)

Measured: Potency

Chain of Atrial natriuretic peptide receptor 1 (Homo sapiens) (P16066 whole entry, looked up): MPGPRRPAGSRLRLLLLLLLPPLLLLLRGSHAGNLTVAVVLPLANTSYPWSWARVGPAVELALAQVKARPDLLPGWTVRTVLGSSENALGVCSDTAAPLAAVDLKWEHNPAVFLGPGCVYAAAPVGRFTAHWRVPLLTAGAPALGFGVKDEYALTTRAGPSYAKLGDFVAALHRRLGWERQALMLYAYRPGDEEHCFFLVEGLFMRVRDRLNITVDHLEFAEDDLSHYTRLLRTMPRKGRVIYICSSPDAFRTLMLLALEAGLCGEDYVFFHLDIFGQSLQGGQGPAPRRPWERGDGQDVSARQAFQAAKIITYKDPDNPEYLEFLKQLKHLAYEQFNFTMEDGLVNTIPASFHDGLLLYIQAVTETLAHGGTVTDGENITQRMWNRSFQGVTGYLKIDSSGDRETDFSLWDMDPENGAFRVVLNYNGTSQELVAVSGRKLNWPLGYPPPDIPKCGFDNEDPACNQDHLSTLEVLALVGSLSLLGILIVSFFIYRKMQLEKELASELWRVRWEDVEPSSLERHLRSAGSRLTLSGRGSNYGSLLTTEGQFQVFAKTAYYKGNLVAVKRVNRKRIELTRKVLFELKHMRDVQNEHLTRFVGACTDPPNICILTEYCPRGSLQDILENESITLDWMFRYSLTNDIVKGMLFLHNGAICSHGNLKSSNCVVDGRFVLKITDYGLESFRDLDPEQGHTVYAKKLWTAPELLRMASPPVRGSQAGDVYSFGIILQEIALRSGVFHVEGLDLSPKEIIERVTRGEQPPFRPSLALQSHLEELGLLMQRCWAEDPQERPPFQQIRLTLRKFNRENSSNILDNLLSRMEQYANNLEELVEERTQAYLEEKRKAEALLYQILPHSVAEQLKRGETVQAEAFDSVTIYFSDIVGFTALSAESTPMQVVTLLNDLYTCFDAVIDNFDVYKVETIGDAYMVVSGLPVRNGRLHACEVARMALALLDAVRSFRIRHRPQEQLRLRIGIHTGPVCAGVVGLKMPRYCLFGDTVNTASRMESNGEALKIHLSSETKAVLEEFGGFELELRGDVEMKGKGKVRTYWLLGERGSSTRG

C[C@@H]1C(c2ccccc2)=Cc2[nH]c(=O)[nH]c2C[C@@H]1C(=O)N1CCCC1
inactive: all assays above

CC(=O)OC[C@H]1O[C@H](CC=NO[C@H](C)c2cn([C@@H]3COC[C@@H]3O)nn2)C=C[C@@H]1OC(C)=O
inactive: all assays above

COC(=O)N[C@@H](c1ccco1)[C@]1(C(=O)OC)CCCC1=O
inactive: all assays above

CCN1C(=O)N(C)C(c2ccccc2)C(C(=O)OC)=C1C (stereo unspecified)
inactive: all assays above

COC(=O)NC(CCc1ccccc1)C(C(C)=O)C(=O)OC (stereo unspecified)
inactive: all assays above

COC(=O)N[C@H](CC(C)=O)c1cccc(C(F)(F)F)c1
inactive: all assays above

CC1(C)O[C@H]2OC([C@H](O)CON3C(=O)c4ccccc4C3=O)[C@H](O)[C@@H]2O1 (stereo partly specified)
inactive: all assays above

COC(=O)N[C@@H](c1cccc(C)c1)[C@]1(C(=O)OC)CCCC1=O
inactive: all assays above

CCCCCCCc1cc2ccccc2c2c(C(=O)OCC)c(C(=O)OCC)c(C(=O)OCC)n12
inactive: all assays above

COC(=O)C1=C(C)N(Cc2ccco2)C(=O)NC1c1ccco1 (stereo unspecified)
inactive: all assays above

CCN1C(=O)NC(CCc2ccccc2)C(C(=O)OC)=C1C (stereo unspecified)
inactive: all assays above

COCC(=O)C(C(=O)OC)[C@H](CCc1ccccc1)NC(=O)OC (stereo partly specified)
inactive: all assays above

COC(=O)c1nnc(N[C@@H](Cc2c[nH]c3ccccc23)C(=O)OC)nc1C(=O)OC
inactive: all assays above

CC(=O)C1=C(C)N(Cc2ccccc2)C(=O)NC1c1cccs1 (stereo unspecified)
inactive: all assays above

COC(=O)C1=C(C(=O)OC)[C@@H]2N(C)c3ccccc3[C@@]23C[C@@H](C(=O)OC)N(C(=O)NC(C)(C)C)C3=N1
inactive: all assays above

OC[C@H]1O[C@H](c2ccccc2)C=C[C@H]1O
inactive: all assays above

COC(=O)C1=C2C=C(C)CC(C)N2C(=O)NC1c1ccccc1 (stereo unspecified)
inactive: all assays above

CC(=O)OC[C@H]1O[C@H](CC=NOC[C@@H](O)[C@H]2O[C@@H]3OC(C)(C)O[C@H]3[C@@H]2O)C=C[C@H]1OC(C)=O
inactive: all assays above

C=CCOC(=O)N[C@H](C(C(=O)OC)=C(C)NCc1ccccc1)c1cccc(OC)c1
inactive: all assays above

COCCN1C(=O)NC(c2cccc(F)c2)C(C(C)=O)=C1C (stereo unspecified)
inactive: all assays above

COCCN1C(=O)N[C@@H](CCc2ccccc2)[C@@H](C(=O)OC)[C@H]1C
inactive: all assays above

COc1ccc(C2=CC3=C(Br)C(=O)C(C)(OC(=O)c4ccc(Cl)nc4)C(=O)C3=CO2)cc1 (stereo unspecified)
inactive: all assays above

COC(=O)C1=C(C(=O)OC)[C@@H]2N(C)c3ccc(OC)cc3[C@@]23C[C@@H](C(=O)OC)N(C(=O)c2cccs2)C3=N1
inactive: all assays above

COC1=C[C@H](C(=O)NCc2ccccc2)[C@@]2(C)Cc3ccccc3[C@@H]2CC1=O
inactive: all assays above

CCN1C(=O)[C@@H]2[C@H]3[C@H](O)[C@H](O)CC(=NO[C@H](C)CN4CCCc5nc(C)c(C)cc54)[C@@H]3CC[C@H]2C1=O
inactive: all assays above

CC=COC(=O)N[C@@H](c1ccccc1)[C@]1(C(=O)OCC)CCCC1=O
inactive: all assays above
